# Experimental data: publication PMC7862700, “An all-to-all approach to the identification of sequence-specific readers for epigenetic DNA modifications on cytosine”
# What was measured:
# Test in all cases: DAPPL (digital affinity profiling via proximity ligation, sequencing); 10 mM Tris-HCl pH 7.5, 50 mM NaCl, 1 mM DTT, 4% glycerol, room temperature, 30 min; GST-TFs on glutathione beads, 16-mer random dsDNA library, 0.1% formaldehyde crosslink after washing; high values mean tight binding
# Details in all cases: protein: recombinant; tags: N-terminal GST; dsDNA, one strand shown
# [1] = molecular target: T1, FLI1 (Homo sapiens, UniProt Q01543 1-452)
# T1 sequence: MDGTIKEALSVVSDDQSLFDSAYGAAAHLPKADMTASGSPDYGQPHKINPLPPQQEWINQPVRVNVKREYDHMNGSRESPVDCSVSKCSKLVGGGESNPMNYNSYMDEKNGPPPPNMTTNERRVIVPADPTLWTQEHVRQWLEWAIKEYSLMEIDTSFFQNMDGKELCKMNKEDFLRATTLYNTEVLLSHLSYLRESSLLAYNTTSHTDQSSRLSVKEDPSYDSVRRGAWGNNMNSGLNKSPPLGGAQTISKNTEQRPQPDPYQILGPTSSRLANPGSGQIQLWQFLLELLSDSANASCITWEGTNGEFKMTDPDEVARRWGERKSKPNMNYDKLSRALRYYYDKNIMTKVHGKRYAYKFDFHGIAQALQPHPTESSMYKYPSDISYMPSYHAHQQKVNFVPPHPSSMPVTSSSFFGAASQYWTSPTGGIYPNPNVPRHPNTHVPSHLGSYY
# Procedure, shortened: (§1)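 Yeast served to express human transcription factors as GST fusions, which were then captured on glutathione beads and labelled with DNA barcodes. Pooled with a tag-only sample, they were incubated with 200 nmole of a 16-mer random double-stranded DNA library for 30 min at room temperature in Tris/NaCl/DTT/glycerol buffer, washed, crosslinked with 0.1% formaldehyde, ligated by proximity, amplified by PCR and sequenced. Dividing each hexamer's read frequency for a factor by its frequency for the tag-only sample gives the binding signal.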
# [2] = molecular target: T2, EHF (Homo sapiens, UniProt Q9NZC4 1-300)
# T2 sequence: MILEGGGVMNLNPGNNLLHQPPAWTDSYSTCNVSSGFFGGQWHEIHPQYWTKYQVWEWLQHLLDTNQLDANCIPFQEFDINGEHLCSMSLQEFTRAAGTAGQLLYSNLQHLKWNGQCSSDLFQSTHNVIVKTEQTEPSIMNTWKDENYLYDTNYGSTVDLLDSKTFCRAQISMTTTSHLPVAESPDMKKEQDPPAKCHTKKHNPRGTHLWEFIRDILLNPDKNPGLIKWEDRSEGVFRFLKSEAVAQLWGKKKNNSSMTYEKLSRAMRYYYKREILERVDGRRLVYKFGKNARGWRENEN
# Procedure, shortened: as §1
# [3] = molecular target: SPI1 (Homo sapiens, UniProt P17947 1-270)
# Procedure, shortened: as §1
# [4] = molecular target: T3, ELK3 (Homo sapiens, UniProt P41970 1-407)
# T3 sequence: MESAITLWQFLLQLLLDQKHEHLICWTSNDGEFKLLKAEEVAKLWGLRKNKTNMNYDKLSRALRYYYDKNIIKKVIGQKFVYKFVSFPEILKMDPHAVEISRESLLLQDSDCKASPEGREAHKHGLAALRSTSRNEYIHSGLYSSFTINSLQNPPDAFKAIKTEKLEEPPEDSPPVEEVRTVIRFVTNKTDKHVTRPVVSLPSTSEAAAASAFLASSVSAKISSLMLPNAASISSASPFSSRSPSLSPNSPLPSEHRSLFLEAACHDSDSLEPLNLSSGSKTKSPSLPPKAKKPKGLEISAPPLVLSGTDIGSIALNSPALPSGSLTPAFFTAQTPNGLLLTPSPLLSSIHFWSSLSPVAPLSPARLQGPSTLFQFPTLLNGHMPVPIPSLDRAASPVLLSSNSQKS
# Procedure, shortened: as §1
# [5] = molecular target: T4, SPIC (Homo sapiens, UniProt Q8N5J4 1-248)
# T4 sequence: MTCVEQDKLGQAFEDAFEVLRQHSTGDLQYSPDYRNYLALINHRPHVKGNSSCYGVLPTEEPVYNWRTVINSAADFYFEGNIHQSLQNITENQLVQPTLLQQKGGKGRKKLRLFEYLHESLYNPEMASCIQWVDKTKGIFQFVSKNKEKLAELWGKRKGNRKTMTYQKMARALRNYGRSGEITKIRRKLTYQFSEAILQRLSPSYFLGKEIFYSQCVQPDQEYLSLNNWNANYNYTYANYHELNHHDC
# Procedure, shortened: as §1
# [6] = molecular target: T5, ELK4 (Homo sapiens, UniProt P28324-2 1-405)
# T5 sequence: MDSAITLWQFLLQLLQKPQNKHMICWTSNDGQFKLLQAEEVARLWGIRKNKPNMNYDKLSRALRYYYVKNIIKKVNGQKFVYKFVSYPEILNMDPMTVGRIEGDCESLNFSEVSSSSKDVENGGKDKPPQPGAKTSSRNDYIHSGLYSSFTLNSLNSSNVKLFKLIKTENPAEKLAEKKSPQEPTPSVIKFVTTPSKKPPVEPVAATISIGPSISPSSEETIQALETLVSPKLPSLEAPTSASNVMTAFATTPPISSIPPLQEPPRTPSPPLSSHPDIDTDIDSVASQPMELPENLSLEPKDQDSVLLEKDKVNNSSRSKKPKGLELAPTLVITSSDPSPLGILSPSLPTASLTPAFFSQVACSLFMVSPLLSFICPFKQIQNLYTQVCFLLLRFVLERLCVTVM
# Procedure, shortened: as §1
# [7] = molecular target: T6, ETV2 (Homo sapiens, UniProt O00321 1-342)
# T6 sequence: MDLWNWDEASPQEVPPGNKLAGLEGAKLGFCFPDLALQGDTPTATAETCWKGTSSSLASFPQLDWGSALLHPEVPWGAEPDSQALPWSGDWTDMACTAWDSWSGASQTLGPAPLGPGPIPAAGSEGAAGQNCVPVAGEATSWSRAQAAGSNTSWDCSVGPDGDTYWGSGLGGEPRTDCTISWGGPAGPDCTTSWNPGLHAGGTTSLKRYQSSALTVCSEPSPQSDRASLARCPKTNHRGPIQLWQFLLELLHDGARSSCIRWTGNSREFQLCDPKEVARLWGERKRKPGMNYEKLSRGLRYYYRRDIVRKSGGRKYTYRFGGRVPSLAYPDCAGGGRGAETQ
# Procedure, shortened: as §1
# [8] = molecular target: T7, ETV3 (Homo sapiens, UniProt P41162-2 1-143)
# T7 sequence: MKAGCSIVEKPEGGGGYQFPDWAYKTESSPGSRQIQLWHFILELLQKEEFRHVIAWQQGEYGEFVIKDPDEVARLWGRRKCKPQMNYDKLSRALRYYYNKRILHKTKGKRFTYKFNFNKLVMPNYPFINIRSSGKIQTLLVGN
# Procedure, shortened: as §1
# [9] = molecular target: ETV6 (Homo sapiens, UniProt P41212 1-452)
# Procedure, shortened: as §1
# [10] = molecular target: T8, GABPA (Homo sapiens, UniProt Q06546 1-454)
# T8 sequence: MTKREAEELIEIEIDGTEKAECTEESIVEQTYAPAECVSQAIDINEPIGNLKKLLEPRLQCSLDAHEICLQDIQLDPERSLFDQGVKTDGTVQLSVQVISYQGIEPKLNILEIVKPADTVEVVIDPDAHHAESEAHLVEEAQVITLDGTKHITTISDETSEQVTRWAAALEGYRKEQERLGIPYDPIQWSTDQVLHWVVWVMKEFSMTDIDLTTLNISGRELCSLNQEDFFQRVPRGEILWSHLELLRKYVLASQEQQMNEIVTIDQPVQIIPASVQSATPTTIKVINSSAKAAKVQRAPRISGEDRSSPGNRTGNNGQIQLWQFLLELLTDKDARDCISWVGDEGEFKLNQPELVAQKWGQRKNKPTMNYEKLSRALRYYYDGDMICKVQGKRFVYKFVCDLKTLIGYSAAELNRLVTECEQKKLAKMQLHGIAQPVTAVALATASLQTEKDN
# Procedure, shortened: as §1
# [11] = molecular target: T9, ERG (Homo sapiens, UniProt P11308 1-479)
# T9 sequence: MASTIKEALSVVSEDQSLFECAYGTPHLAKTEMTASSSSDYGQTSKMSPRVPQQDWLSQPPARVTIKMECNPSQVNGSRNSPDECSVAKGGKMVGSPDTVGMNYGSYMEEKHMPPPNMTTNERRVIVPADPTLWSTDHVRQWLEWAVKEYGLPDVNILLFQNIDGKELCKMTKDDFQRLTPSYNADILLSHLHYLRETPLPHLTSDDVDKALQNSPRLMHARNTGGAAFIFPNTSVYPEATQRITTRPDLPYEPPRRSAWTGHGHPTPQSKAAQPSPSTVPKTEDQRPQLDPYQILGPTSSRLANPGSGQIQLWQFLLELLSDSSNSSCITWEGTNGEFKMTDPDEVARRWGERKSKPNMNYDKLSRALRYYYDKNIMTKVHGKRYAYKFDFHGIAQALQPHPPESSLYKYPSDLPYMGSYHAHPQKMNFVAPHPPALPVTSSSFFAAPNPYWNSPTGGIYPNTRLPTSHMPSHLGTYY
# Procedure, shortened: as §1
# [12] = molecular target: ELF1 (Homo sapiens, UniProt P32519 1-619)
# Procedure, shortened: as §1
# [13] = molecular target: SPIB (Homo sapiens, UniProt Q01892 1-262)
# Procedure, shortened: as §1
# [14] = molecular target: ELF4 (Homo sapiens, UniProt Q99607 1-663)
# Procedure, shortened: as §1
# [15] = molecular target: T10, ELF3 (Homo sapiens, UniProt P78545 1-371)
# T10 sequence: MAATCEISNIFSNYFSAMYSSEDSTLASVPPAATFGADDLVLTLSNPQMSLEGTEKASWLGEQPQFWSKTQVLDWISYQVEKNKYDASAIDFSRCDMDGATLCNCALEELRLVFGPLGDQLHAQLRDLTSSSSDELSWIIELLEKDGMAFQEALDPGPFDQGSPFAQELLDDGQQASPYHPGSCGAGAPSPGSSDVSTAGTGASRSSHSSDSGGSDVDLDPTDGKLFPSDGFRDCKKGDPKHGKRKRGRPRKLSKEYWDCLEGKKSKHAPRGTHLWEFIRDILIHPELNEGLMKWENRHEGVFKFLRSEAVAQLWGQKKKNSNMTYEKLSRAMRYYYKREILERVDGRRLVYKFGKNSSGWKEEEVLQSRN
# Procedure, shortened: as §1
# [16] = molecular target: ETV1 (Homo sapiens, UniProt P50549 1-477)
# Procedure, shortened: as §1
# [17] = molecular target: T11, ETV3L (Homo sapiens, UniProt Q6ZN32 1-361)
# T11 sequence: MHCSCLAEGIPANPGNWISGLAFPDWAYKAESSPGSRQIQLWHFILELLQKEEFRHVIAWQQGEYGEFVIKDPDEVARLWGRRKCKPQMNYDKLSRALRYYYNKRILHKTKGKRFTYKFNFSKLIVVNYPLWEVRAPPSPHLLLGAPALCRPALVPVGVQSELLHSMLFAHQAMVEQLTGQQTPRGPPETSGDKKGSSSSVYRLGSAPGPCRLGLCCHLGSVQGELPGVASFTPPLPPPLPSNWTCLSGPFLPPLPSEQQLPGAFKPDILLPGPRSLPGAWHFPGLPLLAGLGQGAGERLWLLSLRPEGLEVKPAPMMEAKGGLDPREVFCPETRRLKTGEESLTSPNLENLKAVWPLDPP
# Procedure, shortened: as §1
# [18] = molecular target: T12, ETV7 (Homo sapiens, UniProt Q9Y603 1-341)
# T12 sequence: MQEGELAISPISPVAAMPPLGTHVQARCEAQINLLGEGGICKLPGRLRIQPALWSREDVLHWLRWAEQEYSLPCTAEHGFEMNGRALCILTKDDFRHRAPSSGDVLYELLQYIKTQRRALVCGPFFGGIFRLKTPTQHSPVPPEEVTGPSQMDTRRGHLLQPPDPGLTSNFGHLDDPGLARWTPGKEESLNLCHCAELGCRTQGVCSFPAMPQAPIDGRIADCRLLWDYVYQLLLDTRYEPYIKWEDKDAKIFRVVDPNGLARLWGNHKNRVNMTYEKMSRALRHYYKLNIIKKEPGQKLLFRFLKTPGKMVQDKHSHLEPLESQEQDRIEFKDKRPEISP
# Procedure, shortened: as §1
# Chain of ETV6 (P41212 whole entry): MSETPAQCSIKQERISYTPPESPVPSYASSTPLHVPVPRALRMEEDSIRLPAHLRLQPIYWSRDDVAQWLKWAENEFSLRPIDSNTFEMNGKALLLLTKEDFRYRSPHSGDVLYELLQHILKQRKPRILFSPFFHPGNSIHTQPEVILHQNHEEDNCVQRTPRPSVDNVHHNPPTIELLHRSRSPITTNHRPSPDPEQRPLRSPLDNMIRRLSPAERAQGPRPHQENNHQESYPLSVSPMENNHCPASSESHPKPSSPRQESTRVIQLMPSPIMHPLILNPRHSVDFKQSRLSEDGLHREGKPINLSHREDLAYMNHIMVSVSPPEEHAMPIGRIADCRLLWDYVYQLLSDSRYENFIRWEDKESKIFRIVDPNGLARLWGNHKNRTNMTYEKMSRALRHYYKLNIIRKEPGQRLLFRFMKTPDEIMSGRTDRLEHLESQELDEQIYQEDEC
# Chain of ETV1 (P50549 whole entry): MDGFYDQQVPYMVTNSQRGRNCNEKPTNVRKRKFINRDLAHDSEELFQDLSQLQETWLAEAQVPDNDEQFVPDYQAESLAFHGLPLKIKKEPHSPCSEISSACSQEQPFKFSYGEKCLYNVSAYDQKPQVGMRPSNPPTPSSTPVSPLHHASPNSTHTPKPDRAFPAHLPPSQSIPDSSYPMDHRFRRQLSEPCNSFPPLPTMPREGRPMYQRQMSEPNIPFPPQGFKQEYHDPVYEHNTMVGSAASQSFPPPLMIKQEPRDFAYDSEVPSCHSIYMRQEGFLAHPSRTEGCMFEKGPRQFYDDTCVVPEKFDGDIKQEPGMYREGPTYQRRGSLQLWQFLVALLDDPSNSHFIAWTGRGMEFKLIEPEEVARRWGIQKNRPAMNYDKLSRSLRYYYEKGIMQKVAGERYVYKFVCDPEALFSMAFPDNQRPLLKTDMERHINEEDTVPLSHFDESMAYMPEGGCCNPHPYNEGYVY
# Chain of SPIB (Q01892 whole entry): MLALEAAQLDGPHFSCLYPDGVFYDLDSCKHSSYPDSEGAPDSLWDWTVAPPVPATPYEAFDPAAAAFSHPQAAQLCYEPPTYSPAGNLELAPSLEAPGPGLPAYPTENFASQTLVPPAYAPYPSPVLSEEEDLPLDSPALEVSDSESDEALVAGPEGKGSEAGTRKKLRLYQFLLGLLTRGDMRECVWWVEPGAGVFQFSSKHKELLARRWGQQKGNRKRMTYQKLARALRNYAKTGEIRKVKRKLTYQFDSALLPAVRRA
# Chain of ELF4 (Q99607 whole entry): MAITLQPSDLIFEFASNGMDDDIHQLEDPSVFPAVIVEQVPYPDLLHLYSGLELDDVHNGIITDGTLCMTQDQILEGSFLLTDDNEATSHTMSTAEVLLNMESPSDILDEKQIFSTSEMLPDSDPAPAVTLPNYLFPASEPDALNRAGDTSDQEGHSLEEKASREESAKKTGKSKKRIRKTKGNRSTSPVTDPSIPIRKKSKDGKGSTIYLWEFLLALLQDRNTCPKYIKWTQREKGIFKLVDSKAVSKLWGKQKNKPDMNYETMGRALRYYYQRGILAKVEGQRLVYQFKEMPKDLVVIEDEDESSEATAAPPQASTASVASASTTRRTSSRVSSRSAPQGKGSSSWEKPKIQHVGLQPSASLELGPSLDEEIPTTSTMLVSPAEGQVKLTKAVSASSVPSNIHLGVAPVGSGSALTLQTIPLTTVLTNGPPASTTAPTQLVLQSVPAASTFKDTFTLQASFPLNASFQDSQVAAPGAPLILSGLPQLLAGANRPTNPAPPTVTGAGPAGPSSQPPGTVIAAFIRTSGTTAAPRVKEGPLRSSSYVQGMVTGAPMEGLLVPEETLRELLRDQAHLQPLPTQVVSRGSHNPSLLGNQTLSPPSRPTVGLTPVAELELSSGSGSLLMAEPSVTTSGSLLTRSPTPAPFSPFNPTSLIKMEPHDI
# Chain of ELF1 (P32519 whole entry): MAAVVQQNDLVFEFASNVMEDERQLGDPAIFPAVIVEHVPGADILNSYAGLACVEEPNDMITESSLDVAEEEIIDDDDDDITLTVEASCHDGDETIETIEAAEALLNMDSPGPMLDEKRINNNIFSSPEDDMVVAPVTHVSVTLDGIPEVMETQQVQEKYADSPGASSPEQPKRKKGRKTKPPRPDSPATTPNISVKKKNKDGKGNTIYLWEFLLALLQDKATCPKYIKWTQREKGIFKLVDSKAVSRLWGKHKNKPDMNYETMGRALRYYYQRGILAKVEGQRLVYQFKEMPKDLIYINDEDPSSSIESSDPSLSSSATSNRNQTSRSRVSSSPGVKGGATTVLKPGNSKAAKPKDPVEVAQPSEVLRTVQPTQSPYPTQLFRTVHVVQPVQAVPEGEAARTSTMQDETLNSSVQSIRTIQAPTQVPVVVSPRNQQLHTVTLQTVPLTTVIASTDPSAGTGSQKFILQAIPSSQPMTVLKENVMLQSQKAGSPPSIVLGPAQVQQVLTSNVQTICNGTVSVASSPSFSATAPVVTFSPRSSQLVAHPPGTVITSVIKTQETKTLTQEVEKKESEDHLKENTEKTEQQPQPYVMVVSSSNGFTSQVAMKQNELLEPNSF
Sequence,binding signal [1],binding signal [2],binding signal [3],binding signal [4],binding signal [5],binding signal [6],binding signal [7],binding signal [8],binding signal [9],binding signal [10],binding signal [11],binding signal [12],binding signal [13],binding signal [14],binding signal [15],binding signal [16],binding signal [17],binding signal [18]
GTGGCA,"1.05 fold enrichment (6-mer frequency, TF over GST control)","1.03 fold enrichment (6-mer frequency, TF over GST control)","1.04 fold enrichment (6-mer frequency, TF over GST control)","1.04 fold enrichment (6-mer frequency, TF over GST control)","1.04 fold enrichment (6-mer frequency, TF over GST control)","1.04 fold enrichment (6-mer frequency, TF over GST control)","1.07 fold enrichment (6-mer frequency, TF over GST control)","1 fold enrichment (6-mer frequency, TF over GST control)","1.05 fold enrichment (6-mer frequency, TF over GST control)",,,,,,,,,
TGTGAT,"1.16 fold enrichment (6-mer frequency, TF over GST control)","1.03 fold enrichment (6-mer frequency, TF over GST control)",,,,"1.07 fold enrichment (6-mer frequency, TF over GST control)",,,,"1.01 fold enrichment (6-mer frequency, TF over GST control)","1.06 fold enrichment (6-mer frequency, TF over GST control)","1.01 fold enrichment (6-mer frequency, TF over GST control)","1.01 fold enrichment (6-mer frequency, TF over GST control)","1.05 fold enrichment (6-mer frequency, TF over GST control)","1.14 fold enrichment (6-mer frequency, TF over GST control)","1.08 fold enrichment (6-mer frequency, TF over GST control)","1.01 fold enrichment (6-mer frequency, TF over GST control)","1.05 fold enrichment (6-mer frequency, TF over GST control)"
